This is an account of results in PubChem BioAssay (NCI).

The panel holds about 83,000 compounds, 20% with a hit somewhere; the sample as a whole holds those more often.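 Single-dose data. Exposure time 48 hours. Values below 10 considered active.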 Values without a mark were called inactive. Active and inactive are the calls of the source.

Some test systems named below: NCI-H23 lung; NCI-H226 lung; NCI-H322M lung; HOP-62 NSCLC; NCI-H460 lung; HOP-92 NSCLC; A549/ATCC NSCLC; 786-0 renal; COLO 205 colon; DU-145 prostate; MALME-3M melanoma; MDA-MB-231 breast; RXF 393 renal; SF-268 CNS; SF-295 CNS; SF-539 CNS; UACC-257 melanoma; M14 melanoma; NCI-H522 lung; K-562 leukemia.
Common to all, as to test: NCI-60 one-dose screen, 48 h (100 = growth as untreated, 0 = no growth, -100 = all killed)
Details in all cases: 10 µM

For `CC(C)NC(=O)c1cc(-c2ccc(NC(=O)Nc3ccc(N4CCN(C)CC4)c(C(F)(F)F)c3)cc2)nc2cccnc12`, the growth is -84.6% (active) with NCI-H23 lung; -69.1% (active) with NCI-H226 lung; -90.6% (active) in the assay on NCI-H322M lung; -88.4% (active) with HOP-62 NSCLC; -61.7% (active) in the assay with NCI-H460 lung; -74.8% (active) with HOP-92 NSCLC. Further, the growth was -78.9% (active) in the assay with A549/ATCC NSCLC; -93.8% (active) in the assay on 786-0 renal; -81.1% (active) in the assay on COLO 205 colon; -88.7% (active) with DU-145 prostate; -96.3% (active) in the assay with MALME-3M melanoma; -91.6% (active) in the assay with MDA-MB-231 breast. Further, the growth is -89.8% (active) with RXF 393 renal; -42.9% (active) with SF-268 CNS; -96.5% (active) in the assay on SF-295 CNS; -100% (active) with SF-539 CNS; -88.6% (active) with UACC-257 melanoma; -86.6% (active) in the assay with M14 melanoma.

Regarding `O=S(=O)(c1ccc(Cl)cc1)c1nc(-c2ccccc2)oc1S(=O)(=O)c1ccc(Cl)cc1`, the growth is 78.9% in the assay on NCI-H23 lung; 87.5% in the assay on NCI-H226 lung; 101% with NCI-H322M lung; 91.3% in the assay with HOP-62 NSCLC; 98% in the assay on NCI-H460 lung; 85.7% with HOP-92 NSCLC. For the same molecule, the growth is 94.2% with A549/ATCC NSCLC; 94.9% in the assay with 786-0 renal; 102% in the assay on COLO 205 colon; 97.2% in the assay on DU-145 prostate; 91.8% in the assay with MALME-3M melanoma; 76.9% with MDA-MB-231 breast. The growth with RXF 393 renal is 7.97% (active); in the assay on SF-268 CNS it was 97.7%; with SF-295 CNS, 92.9%; with SF-539 CNS it was 84.8%; in the assay on UACC-257 melanoma it was 85.5%; with M14 melanoma, 90.8%.

For the molecule `O=C(NCCCCC(c1ccc(F)cc1)c1ccc(F)cc1)NCCCc1cccnc1`, the growth is 24% in the assay with NCI-H23 lung; 41.2% in the assay on NCI-H226 lung; 64.8% with NCI-H322M lung; 56.2% in the assay with HOP-62 NSCLC; 28.8% in the assay on NCI-H460 lung; 19.4% in the assay on HOP-92 NSCLC. Also, the growth in the assay with NCI-H522 lung is 16.8%; with A549/ATCC NSCLC, 27.2%; with 786-0 renal, 47.7%; with DU-145 prostate, 22%; in the assay with MALME-3M melanoma, -13% (active); in the assay on MDA-MB-231 breast it was 44.8%. Moreover, the growth with RXF 393 renal was 30.8%; in the assay with SF-268 CNS, 52.4%; in the assay on SF-295 CNS, 18.5%; with SF-539 CNS it was 0.987% (active); with UACC-257 melanoma it was 25.8%; in the assay with M14 melanoma, -20.2% (active).

As to `O=C1Nc2ccc(F)cc2/C1=C/c1cccc(OCc2ccccn2)c1`, the growth was 58.3% in the assay on NCI-H23 lung; 49.9% in the assay on NCI-H226 lung; 77% in the assay on NCI-H322M lung; 78.9% with HOP-62 NSCLC; 36.5% with NCI-H460 lung; 26.5% in the assay with HOP-92 NSCLC. For the same molecule, the growth was 77.4% in the assay with A549/ATCC NSCLC; 56% in the assay on 786-0 renal; 98.8% in the assay with COLO 205 colon; 42.5% in the assay on DU-145 prostate; 4.79% (active) with K-562 leukemia; 54.1% in the assay with MALME-3M melanoma. The growth in the assay with MDA-MB-231 breast was 30.7%; in the assay with RXF 393 renal, 28.3%; in the assay with SF-268 CNS it was 23.4%; in the assay with SF-295 CNS it was 24.3%; in the assay with SF-539 CNS, 35.5%; with UACC-257 melanoma, 44.1%. In addition, the growth with M14 melanoma is 36.3%.

On to `O=C(CNc1nc(-c2ccccc2)cs1)Nc1ccccc1`, for which the growth in the assay with NCI-H23 lung is -86.4% (active); in the assay with NCI-H226 lung, -2.46% (active); in the assay on NCI-H322M lung, -96.2% (active); with HOP-62 NSCLC, -62.9% (active); with NCI-H460 lung, -11.4% (active); with HOP-92 NSCLC it was -8.88% (active). Also, the growth is 7.05% (active) with A549/ATCC NSCLC; -25.5% (active) in the assay with 786-0 renal; -83.8% (active) with COLO 205 colon; 14.1% with DU-145 prostate; 5.68% (active) in the assay on K-562 leukemia; -61% (active) with MALME-3M melanoma. Also, the growth in the assay with MDA-MB-231 breast was -30.7% (active); with SF-268 CNS, 8.59% (active); in the assay with SF-295 CNS it was -1.92% (active); in the assay with SF-539 CNS it was -93.7% (active); in the assay with UACC-257 melanoma, -14.3% (active); in the assay with M14 melanoma, -73.8% (active).

For `CC1(C)CC[C@]2(C(=O)N3CCOCC3)CC[C@]3(C)C(=CC[C@@H]4[C@@]5(C)CC[C@H](NCO)C(C)(C)[C@@H]5CC[C@]43C)[C@H]2C1`, the growth in the assay on NCI-H23 lung was -88.1% (active); with NCI-H226 lung, -88.3% (active); in the assay with NCI-H322M lung it was -97.8% (active); with HOP-62 NSCLC, -73.8% (active); in the assay on NCI-H460 lung, -92.7% (active); in the assay on HOP-92 NSCLC, -64.3% (active). The growth was -79.8% (active) in the assay on NCI-H522 lung; -85.8% (active) in the assay on A549/ATCC NSCLC; -88.2% (active) with 786-0 renal; -89.4% (active) in the assay on DU-145 prostate; -96.6% (active) in the assay with MALME-3M melanoma; -97.6% (active) in the assay on MDA-MB-231 breast. The growth was -95% (active) in the assay on RXF 393 renal; -76.5% (active) in the assay on SF-268 CNS; -87.2% (active) with SF-295 CNS; -96.8% (active) with SF-539 CNS; -93.9% (active) in the assay with UACC-257 melanoma; -84.6% (active) with M14 melanoma.

In the case of `COc1csc(/C=N/NC(=O)c2[nH]c3ccc(Br)cc3c2-c2ccccc2)c1`, the growth in the assay with NCI-H23 lung is 7.1% (active); in the assay on NCI-H226 lung, 23.1%; in the assay on NCI-H322M lung, 34.7%; in the assay on HOP-62 NSCLC, 24.9%; with NCI-H460 lung it was -5.74% (active); in the assay on HOP-92 NSCLC, 49.2%. Besides, the growth was 13.7% in the assay with A549/ATCC NSCLC; 4.83% (active) with 786-0 renal; -79.9% (active) in the assay with COLO 205 colon; 7.13% (active) in the assay with DU-145 prostate; 4.06% (active) in the assay on K-562 leukemia; 30.9% in the assay with MALME-3M melanoma. The growth in the assay with MDA-MB-231 breast was 3.77% (active); in the assay on RXF 393 renal, 23.3%; in the assay on SF-268 CNS it was 23.5%; in the assay on SF-295 CNS, -10.2% (active); in the assay on SF-539 CNS, -39.8% (active); in the assay with UACC-257 melanoma, 34.8%. For the same molecule, the growth with M14 melanoma was 11.5%.

As for `C/C(=N\NC(N)=S)c1ccc(Nc2nc(SC(C)C)nc(-c3ccccc3)c2C#N)cc1`, the growth with NCI-H23 lung is 52.5%; in the assay with NCI-H226 lung it was 27.5%; in the assay on NCI-H322M lung, 74.3%; with HOP-62 NSCLC, 34.4%; in the assay on NCI-H460 lung, 41.7%; in the assay on HOP-92 NSCLC, -11.1% (active). Moreover, the growth in the assay with A549/ATCC NSCLC was 53.7%; with 786-0 renal it was 18.2%; in the assay with COLO 205 colon, 92.5%; in the assay with DU-145 prostate, 70.5%; in the assay on K-562 leukemia it was 87.2%; in the assay on MALME-3M melanoma, 55.7%. In addition, the growth in the assay on MDA-MB-231 breast was 40.5%; with SF-268 CNS, 54.8%; in the assay with SF-295 CNS, 44.3%; in the assay with SF-539 CNS, 30.7%; in the assay with UACC-257 melanoma, 85.1%; with M14 melanoma it was 77.4%.

For the molecule `O=C(CSc1ccc(-c2ccc(Cl)cc2)nn1)Nc1ccc(Cl)c(C(F)(F)F)c1`, the growth with NCI-H23 lung is 73.6%; in the assay with NCI-H226 lung, 76.1%; with NCI-H322M lung it was 89.1%; with HOP-62 NSCLC it was 57.4%; in the assay on NCI-H460 lung, 98.6%; in the assay on HOP-92 NSCLC, 75.8%. For the same molecule, the growth was 70.5% in the assay with A549/ATCC NSCLC; 80.6% in the assay on 786-0 renal; 74.8% with COLO 205 colon; 80% with DU-145 prostate; 9.36% (active) in the assay on K-562 leukemia; 54.1% in the assay on MALME-3M melanoma. Also, the growth in the assay on RXF 393 renal is 71.1%; in the assay on SF-268 CNS, 73.7%; in the assay on SF-295 CNS, 56.3%; with SF-539 CNS it was 60.7%; in the assay on UACC-257 melanoma, 67.7%; in the assay with M14 melanoma, 50.6%.

Take `CCC(C)S(=O)(=O)c1oc(-c2ccc(C)cc2)nc1S(=O)(=O)c1ccccc1` (stereo not given): the growth in the assay on NCI-H23 lung is -86.8% (active); in the assay on NCI-H226 lung it was -10.3% (active); in the assay on NCI-H322M lung, 65.1%; in the assay with HOP-62 NSCLC it was 28.7%; with NCI-H460 lung it was -13.9% (active); with HOP-92 NSCLC, -74.6% (active). The growth with NCI-H522 lung was -98.7% (active); with A549/ATCC NSCLC, 35.9%; with 786-0 renal it was -48.8% (active); in the assay on DU-145 prostate it was -89.6% (active); with MALME-3M melanoma it was -96.4% (active); in the assay with MDA-MB-231 breast, -88.1% (active). For the same molecule, the growth in the assay on RXF 393 renal was -98% (active); with SF-268 CNS, -49.1% (active); in the assay with SF-295 CNS, 46.9%; in the assay on SF-539 CNS, -100% (active); with UACC-257 melanoma, -89.5% (active); in the assay with M14 melanoma, -42% (active).

As to `COc1ccc(CN2[C@H](C(=O)NCCCCCCC(=O)NO)Cc3c([nH]c4ccccc34)[C@H]2C2CC2)cc1`, the growth with NCI-H23 lung is -17.5% (active); with NCI-H226 lung it was 28.1%; in the assay with NCI-H322M lung, 9.54% (active); with HOP-62 NSCLC it was 14%; with NCI-H460 lung, 6.41% (active); in the assay on HOP-92 NSCLC, -24.5% (active). Further, the growth was -44.6% (active) in the assay on NCI-H522 lung; 17.3% in the assay on A549/ATCC NSCLC; 17.4% in the assay on 786-0 renal; 9.36% (active) in the assay on DU-145 prostate; 7.5% (active) in the assay on K-562 leukemia; 1.45% (active) with MALME-3M melanoma. Also, the growth with MDA-MB-231 breast was -23% (active); in the assay on SF-268 CNS, 14.5%; with SF-295 CNS, -58.8% (active); in the assay on SF-539 CNS it was 2.87% (active); with UACC-257 melanoma, 9.9% (active); in the assay on M14 melanoma, 17.6%.
